From PubChem BioAssay (EPA / NIEHS) come the findings set out here.

Each structure is given as a SMILES string. Calls of active or inactive are those of the source. How the source made its calls: active means hit-call score of the fitted dose curve at least 0.9, where 1 is the maximum; inactive means score below 0.9.

In this assay the target is Bile acid receptor (Homo sapiens) (UniProt Q96RI1). Kind of assay: ATG_IR1_CIS: Attagene CIS-FACTORIAL HepG2 Assay for human Nuclear Receptor Subfamily 1 Group H Member 4 (NR1H4), IR1 submotif (AID 2282946). The conditions noted are these: IR1 reporter transcription, actives raise or lower the signal. On the procedure: ATG_CIS is a cell-based, multiplexed-readout assay that uses HepG2, a human liver cell line, with measurements taken at 24 hours after chemical dosing in a 24-well plate.ATG_IR1_CIS is one of 52 assay component(s) measured or calculated from the ATG_CIS assay. It is designed to make measurements of mRNA induction, a form of inducible reporter, as detected with fluorescence intensity signals by Reverse transcription polymerase chain reaction (RT-PCR) and Capillary electrophoresis technology.Data from the assay component ATG_IR1_CIS was analyzed into 1 assay endpoint. This assay endpoint, ATG_IR1_CIS, was analyzed with bidirectional fitting relative to DMSO as the negative control and baseline of activity. Using a type of inducible reporter, measures of mRNA for gain or loss-of-signal activity can be used to understand the reporter gene at the transcription factor-level as they relate to the gene NR1H4. Furthermore, this assay endpoint can be referred to as a primary readout, because this assay has produced multiple assay endpoints where this one serves a reporter gene function. To generalize the intended target to other relatable targets, this assay endpoint is annotated to the nuclear receptor intended target family, where the subfamily is non-steroidal.
Sequence of Bile acid receptor (Homo sapiens) (Q96RI1 whole entry, looked up): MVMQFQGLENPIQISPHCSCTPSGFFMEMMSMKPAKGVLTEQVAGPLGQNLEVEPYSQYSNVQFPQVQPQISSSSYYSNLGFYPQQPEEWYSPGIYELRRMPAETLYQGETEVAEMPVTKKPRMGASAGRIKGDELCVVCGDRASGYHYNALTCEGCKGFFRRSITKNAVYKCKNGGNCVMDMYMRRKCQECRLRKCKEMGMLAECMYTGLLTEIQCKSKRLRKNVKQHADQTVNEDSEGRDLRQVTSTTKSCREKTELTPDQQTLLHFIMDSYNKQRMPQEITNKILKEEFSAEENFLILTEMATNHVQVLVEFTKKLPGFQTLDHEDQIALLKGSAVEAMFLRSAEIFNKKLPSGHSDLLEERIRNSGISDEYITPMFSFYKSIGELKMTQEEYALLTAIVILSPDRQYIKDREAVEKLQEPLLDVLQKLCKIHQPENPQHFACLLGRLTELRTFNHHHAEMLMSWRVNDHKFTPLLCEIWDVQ
Human liver HepG2 cells are transiently transfected with multiple reporter transcription units (MRTUs) in 6-well plates using FuGene 6 reagent (Roche; 3 ml FuGene/1 mg DNA). The MRTU constructs are regulated by a cis-regulating element (promoter). […] A major difference between the CIS and TRANS system is that in CIS activities of endogenous TFs are measured, whereas the TRANS assay evaluates changes in activities of exogenous, chimeric NR-Gal4 proteins. […] At the end of 24 hour incubation, total RNA was isolated using TriZol reagent (Invitrogen). The isolated RNA is then reverse-transcribed using oligo(dT) primer and Mo-MLV reverse transcriptase (Invitrogen) with DNAse I (Ambion) treatment for 30 min. The one-tenth of the produced cDNA was amplified by PCR using Taq DNA polymerase (Invitrogen) and two reporter sequence-specific primers. The PCR products were fluorescently labeled by primer extension with 6-arboxyfluorescein (6-FAM) 5'-labeled reporter sequence-specific primer (2 min at 95 C, 20 s at 68 C and 10 min at 72 C) and these products were digested with 5U of HpaI (New England Biolabs) for 2h at 37 C. The fragments were purified using Qiaquick PCR columns (Qiagen), analyzed on an ABI 3130xL genetic analyzer (Applied Biosystems) with peak positions identified by using a set of X-rhodamine (ROX)-labeled MapMarker1000 molecular weight standards (BioVentures). The raw capillary electrophoresis data was processed using Attagraph software (Attagene).
In the case of `CN1CCN(C)CC1`, the call was inactive.
Take `CCC(C)c1ccccc1` (stereo not given): the result was inactive.
As to `CC(C)[N+](C)(CCOC(=O)C1c2ccccc2Oc2ccccc21)C(C)C`, the result was inactive.
Take `CC1=C(O)C(=O)C(C)O1` (stereo not given): the result was inactive.
The same measure, in the same setting: the value for `CCN1CN(CC)CN(CC)C1` was “inactive”; that for `CC1(C)CCC[C@]2(C)[C@H]3CC(=O)O[C@]3(C)CC[C@@H]12` was “inactive”.
Same read-out and setting: the entry for `CCOC(=O)c1ccccc1C` is “inactive”; for `CC(C)C(=O)OCCc1ccccc1` it is “inactive”; for `COc1cc(O)c(C(=O)c2ccccc2)cc1S(=O)(=O)O` it is “inactive”.
On the same count and under the same terms, the entry for `Oc1ccc(/C=C/c2cc(O)cc(O)c2)cc1` is “inactive”; for `O=C(OCc1ccccc1)c1ccc(O)cc1` it is “inactive”.
For `O=S(=O)(O)c1ccc(Nc2nc(Nc3ccc(C=Cc4ccc(Nc5nc(Nc6ccc(S(=O)(=O)O)cc6)nc(N(CCO)CCO)n5)cc4S(=O)(=O)O)c(S(=O)(=O)O)c3)nc(N(CCO)CCO)n2)cc1`, the call was inactive.
Regarding `Cc1cc(=O)[nH]c(=O)[nH]1`, the outcome was inactive.
`O=C1CCCN1C1CCCCC1`: the call was inactive.
On the same count and under the same terms, the entry for `CCC1(C)C(=O)N(Cl)C(=O)N1Cl` (stereo not given) is “inactive”; for `O=C(O)/C=C/c1ccccc1` it is “inactive”.
The same measure, in the same setting: the value for `C=CC(=O)O[C@H]1C[C@@H]2CC[C@@]1(C)C2(C)C` was “inactive”; that for `CC(=O)c1ccc(S(=O)(=O)NC(=O)NC2CCCCC2)cc1` was “inactive”.
Regarding `Cc1c[nH]c(=O)[nH]c1=O`, the compound was classed as inactive.
Take `O=C(O)c1ccc2c(c1)C(=O)OC2=O`: the call was inactive.
Consider `O=C(Cl)c1c(Cl)c(Cl)c(C(=O)Cl)c(Cl)c1Cl`, for which the compound was called inactive.
Consider `CCCCCCCCCCCC(C)=O`, for which the outcome was inactive.
In general, AC50 refers to the midpoint of the concentration-response curve, whichever way the signal moves. Regarding `c1ccc2sc(SSN3CCOCC3)nc2c1`, the half-maximal activity concentration (AC50) is 105 µM (active).
With `C=C[Si](OCCOC)(OCCOC)OCCOC`, the compound was classed as inactive.
For `CC1CCC(C(C)(C)S)C(=O)C1` (stereo not given), the result was inactive.
The same measure, in the same setting: the value for `CCCCC(=O)O` was “inactive”.
`CC1(C)CC(O)CC(C)(C)N1[O]`: the AC50 was 27.7 µM (active).
Take `CC(C)(CO)C(O)C(=O)NCCCO` (stereo not given): the result was inactive.
Regarding `COC(C=C(C)CCC=C(C)C)OC`, the outcome was inactive.
Same read-out and setting: the entry for `CCCCCCCC(=O)OCC(COC(=O)CCCCCCC)OC(=O)CCCCCCC` is “inactive”; for `O=C(Nc1ccccc1)c1cc(Cl)ccc1O` it is “inactive”.
The same measure, in the same setting: the entry for `O=C(O)C(F)(F)C(F)(F)C(F)(F)C(F)(F)C(=O)O` is “inactive”; for `CCCCCCCC(=O)OCC` it is “inactive”.
Still for that read-out and setting: the entry for `CCCCC1C(=O)N(c2ccccc2)N(c2ccccc2)C1=O` is “inactive”; for `COC(=O)CC(C)CCC=C(C)C` (stereo not given) it is “inactive”; for `CCCCCC1=CCCC1=O` it is “inactive”.
Regarding `CCCCCCOC(=O)CCCCC(=O)OCCCCCC`, the call was inactive.
Same read-out and setting: the entry for `Cn1ccnc1` is “inactive”; for `Cc1c(O)cccc1O` it is “inactive”.
Consider `C=CC(=O)OCCCCCCCC(C)C`, for which the concentration at half-maximal activity (AC50) was 91.4 µM (active).
